# Assay results from the supplement of paper PMC8877412.
# Where a name gives a salt, the structure may show the parent alone. ± gives the uncertainty stated by the source.
# Tested on: NCC-PMP1-C1
# Assay: cell viability relative to DMSO control; higher = less growth inhibition
# Conditions: 10 µM; 72 h
# Procedure: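 NCC-PMP1-C1 pseudomyxoma peritonei cells were seeded in 384-well plates coated with Matrigel and MEF (1e4 cells). Viability was read after 72 h by CCK-8 and expressed as % of the DMSO control, mean ± SD of duplicates.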
row,Structure (SMILES),cell viability
1,Cc1nc(Nc2ncc(C(=O)Nc3c(C)cccc3Cl)s2)cc(N2CCN(CCO)CC2)n1 [Dasatinib Monohydrate],41.1 ± 8.4%
2,Nc1nc(Cl)nc2c1ncn2[C@@H]1O[C@H](CO)[C@@H](O)[C@@H]1F [Clofarabine],112 ± 5.7%
3,COc1cc2c(Oc3ccc4[nH]c(C)cc4c3F)ncnc2cc1OCCCN1CCCC1 [Cediranib (AZD2171)],22.4 ± 14%
4,FC(F)(F)c1ccc(/C=C/c2nc(COc3ccc(CCCCn4ccnn4)cc3)co2)cc1 [Mubritinib (TAK 165)],171 ± 3.5%
5,O=c1c(-c2ccc(O)cc2)coc2cc(O)cc(O)c12 [Genistein],100 ± 2.1%
6,C[C@H](NC(=O)Cc1cc(F)cc(F)c1)C(=O)N[C@H](C(=O)OC(C)(C)C)c1ccccc1,96.2 ± 2.6%
7,CC(=O)[C@]1(O)Cc2c(O)c3c(c(O)c2[C@@H](O[C@H]2C[C@H](N)[C@H](O)[C@H](C)O2)C1)C(=O)c1ccccc1C3=O [Idarubicin HCl],4.26 ± 0.73%
8,C=CC(=O)N1CCC(Oc2cc3c(Nc4ccc(Cl)c(Cl)c4F)ncnc3cc2OC)CC1 [Poziotinib (HM781-36B)],76.9 ± 8.5%
9,CS(=O)(=O)CCNCc1ccc(-c2ccc3ncnc(Nc4ccc(OCc5cccc(F)c5)c(Cl)c4)c3c2)o1,51.2 ± 7.9%
10,O=C1NC(=O)[C@@H](c2cn3c4c(cccc24)CCC3)[C@@H]1c1c[nH]c2ccccc12 [Tivantinib (ARQ 197)],79.8 ± 7.7%
11,COc1cc2nccc(Oc3ccc(NC(=O)C4(C(=O)Nc5ccc(F)cc5)CC4)cc3)c2cc1OC [Cabozantinib malate (XL184)],52.5 ± 6.2%
12,COC(=O)C1=C(C#N)NC(C)=C(C(=O)OC(C)C)C1c1cccc([N+](=O)[O-])c1 (stereo not given) [Nilvadipine],82.8 ± 3.3%
13,Nc1nnc(-c2cccc(Cl)c2Cl)c(N)n1 [Lamotrigine],102.9 ± 0.8%
14,Cc1ccc(C(=O)Nc2ccc(CN3CCN(C)CC3)c(C(F)(F)F)c2)cc1C#Cc1cnc2cccnn12,1.8 ± 0.67%
15,"O=c1[nH]cc(F)c(=O)[nH]1 [Fluorouracil (5-Fluoracil, 5-FU)]",86.7 ± 7.5%
16,CO[C@H]1C[C@@H]2CC[C@@H](C)[C@@](O)(O2)C(=O)C(=O)N2CCCC[C@H]2C(=O)O[C@H]([C@H](C)C[C@@H]2CC[C@@H](OC(=O)C(C)(CO)CO)[C@H](OC)C2)CC(=O)[C@H](C)/C=C(\C)[C@@H](O)[C@@H](OC)C(=O)[C@H](C)C[C@H](C)/C=C/C=C/C=C/1C,155 ± 67%
17,C=CC(=O)Nc1cc(Nc2nccc(-c3cn(C)c4ccccc34)n2)c(OC)cc1N(C)CCN(C)C [Osimertinib (AZD9291)],4.44 ± 0.89%
18,CCOc1cc(C(C)(C)C)ccc1C1=N[C@@](C)(c2ccc(Cl)cc2)[C@@](C)(c2ccc(Cl)cc2)N1C(=O)N1CCN(CCCS(C)(=O)=O)CC1,52.5 ± 3.1%
19,"Cc1[nH]c(/C=C2\C(=O)Nc3ccccc32)c(C)c1CCC(=O)O [Orantinib (TSU-68, SU6668)]",115 ± 2.1%
20,O=C(O)C(=O)O.[NH-][C@@H]1CCCC[C@H]1[NH-].[Pt+2] [Oxaliplatin],103 ± 15%

row,Structure (SMILES),cell viability
1,CC(C)C(=O)Nc1ccc([N+](=O)[O-])c(C(F)(F)F)c1 [Flutamide],74 ± 38%
2,C=CC(=O)N1CCC[C@@H](n2nc(-c3ccc(Oc4ccccc4)cc3)c3c(N)ncnc32)C1,59 ± 5.5%
3,"CCCS(=O)(=O)Nc1ccc(F)c(C(=O)c2c[nH]c3ncc(-c4ccc(Cl)cc4)cc23)c1F [Vemurafenib (PLX4032, RG7204)]",-12.5 ± 0.2%
4,CC(=O)OCC(=O)[C@@]1(O)CC[C@H]2[C@@H]3CCC4=CC(=O)CC[C@]4(C)[C@H]3C(=O)C[C@@]21C [Cortisone acetate],114 ± 4.4%
5,COc1ccc(/C=C/C(=O)Nc2ccccc2C(=O)O)cc1OC [Tranilast],111 ± 20%
6,CN1CCN(CCOc2cc(OC3CCOCC3)c3c(Nc4c(Cl)ccc5c4OCO5)ncnc3c2)CC1 [Saracatinib (AZD0530)],49.7 ± 2%
7,O=C(/C=C/c1cccc(S(=O)(=O)Nc2ccccc2)c1)NO [Belinostat (PXD101)],7.52 ± 0.13%
8,Nc1[nH]cnc2ncnc1-2 [Adenine HCl],108 ± 25%
9,COc1cc2ncnc(Nc3ccc(F)c(Cl)c3)c2cc1OCCCN1CCOCC1 [Gefitinib(ZD1839)],85.16 ± 0.73%
10,CCN(CC)CCOc1ccc(C(=C(Cl)c2ccccc2)c2ccccc2)cc1 [Clomifene citrate],-6.65 ± 0.33%
11,CC[C@H]1OC(=O)[C@H](C)[C@@H](O[C@H]2C[C@@](C)(OC)[C@@H](O)[C@H](C)O2)[C@H](C)[C@@H](O[C@@H]2O[C@H](C)C[C@H](N(C)C)[C@H]2O)[C@](C)(O)C[C@@H](C)CN(C)[C@H](C)[C@@H](O)[C@]1(C)O [Azithromycin],123 ± 2.7%
12,COC(=O)N[C@H](C(=O)N[C@@H](Cc1ccccc1)[C@@H](O)CN(Cc1ccc(-c2ccccn2)cc1)NC(=O)[C@@H](NC(=O)OC)C(C)(C)C)C(C)(C)C [Atazanavir Sulfate],109 ± 1.1%
13,CNC(=O)c1ccccc1Sc1ccc2c(/C=C/c3ccccn3)n[nH]c2c1 [Axitinib],61.27 ± 0.13%
14,C=C1c2cccc(O)c2C(O)=C2C(=O)[C@]3(O)C(O)=C(C(N)=O)C(=O)[C@@H](N(C)C)[C@@H]3[C@@H](O)[C@H]12 [Methacycline HCl],108.4 ± 0.2%
15,Nc1ccn([C@@H]2O[C@H](CO)[C@@H](O)[C@@H]2O)c(=O)n1 [Cytosine β-D-arabinofuranoside hydrochloride],74.2 ± 10%
16,CCCCCOC(=O)Nc1nc(=O)n([C@@H]2O[C@H](C)[C@@H](O)[C@H]2O)cc1F [Capecitabine],98.9 ± 16%
17,CNC(=O)c1cc(Oc2ccc(NC(=O)Nc3ccc(Cl)c(C(F)(F)F)c3)cc2)ccn1 [Sorafenib],-8.05 ± 0.27%
18,CN(C)/N=N/c1[nH]cnc1C(N)=O [Dacarbazine],111.7 ± 1.1%
19,COc1cc(Nc2c(C#N)cnc3cc(OCCCN4CCN(C)CC4)c(OC)cc23)c(Cl)cc1Cl [Bosutinib (SKI-606)],52.4 ± 0.73%
20,CS(=O)(=O)c1ccc(C(=O)Nc2ccc(Cl)c(-c3ccccn3)c2)c(Cl)c1 [Vismodegib (GDC-0449)],90.5 ± 3.3%
